Compound activity as filed in PubChem.
Pf growth 96h: inhibits malaria parasite growth, 96 h; P. falciparum luciferase reporter growth, 96 h; Potency, µM (series often up to 28.7 µM), for inactives: top-dose activity change, negative = inhibition, actives largely listed as inhibitors; 320,000 compounds, 6.9% hits; note: potency is the fitted concentration of half-maximal effect; % is set by controls: 0 for no effect and ±100 for the full control effect
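P. falciparum expressing integrated firefly luciferase grown in erythrocytes (2% hematocrit, 0.05% parasitemia final) with compounds for 96 hours at 37 C, 5% CO2. Growth inhibition read as loss of luminescence after adding luciferase detection reagent.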
CHX counter: counter-screen hit for Shiga toxin inhibitors, cycloheximide; 300,000 compounds, 12% hits; max response, %; cell reporter, cycloheximide protein synthesis inhibition counterscreen; in the data active = max response mostly above about 13%, no sharp cut-off; inactive = mostly below about 14%; note: read at 38.3 µM for the half of the compounds with a filed dose; 0% is about no effect
AMA1 RON2 block: AMA1-RON2 (P. falciparum) interaction inhibition | AlphaScreen AMA1-biotinylated RON2 peptide binding | Potency, µM (titrated, usually from 58.2 µM), for inactives: at the highest dose activity change, negative = inhibition, most hits filed as inhibitors | 360,000 compounds, 0.2% hits;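 note: potency is the fitted concentration of half-maximal effect; 0% = vehicle wells and -100% = peptide control; nearly all actives have a fitted effect of over 45% in size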
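AMA1 (3D7) with his tag at 25 nM final met compounds first, then biotinylated RON2 peptide at 25 nM; detection used donor plus acceptor beads, 10 µg/mL apiece, read by AlphaScreen after 30 min at room temperature.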
SARS PLpro yeast: SARS-CoV PLP inhibition in yeast; S. cerevisiae expressing SARS-CoV PLpro, growth rescue; Potency, µM (highest dose often 32.9 µM), for inactives: at the highest dose activity, positive = growth rescue, hits mostly activators; 330,000 compounds, 0.19% hits; calls by dose curve; note: potency is the fitted concentration of half-maximal effect; 0% is about no effect; nearly all actives have a fitted effect of over 55% in size
Pf growth 48h: inhibits P. falciparum growth in the first generation, 48 h; P. falciparum luciferase growth in erythrocytes, 48 h; Potency, µM (top dose mostly 28.7 µM), for the others: at the top dose activity change, negative = inhibition, hits mostly inhibitors; 310,000 compounds, 5.9% hits; note: potency is the fitted concentration of half-maximal effect; % is set by controls: 0 for no effect and ±100 for the full control effect
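Luciferase-expressing parasites in RBCs, 2% Hct / 0.1% parasitemia final; RPMI 1640 + 0.5% Albumax; 37 C, 5% CO2, one generation; luminescence read-out, lower signal = inhibition.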
Shiga inhibitor: blocks Shiga toxin action in Vero cells; inhibition, % at 38.7 µM; Vero cells, Shiga toxin protein synthesis inhibition reporter; 290,000 compounds, 9.2% hits; in the data active = inhibition mostly above about 28%, no sharp cut-off; inactive = mostly below about 43%; note: 0% is about no effect
* marks the source's active call; other numbers are inactive results; i = inactive; ? = inconclusive; . = no result shown; + = active, no number; [ ] = remark or other dose. Sampled rows, rich in hits. Any-hit rate of the full collection: about 19%. Unless noted, calls come from the whole dose curve; as a rule, active = well fitted curve in the direction sought with a large enough effect; inconclusive = small, poorly fitted or top-dose-only effect, or another doubt; inactive = no such curve, though single readings can be large; an effect the other way counts as inactive or inconclusive.

SMILES	Pf growth 96h	CHX counter	AMA1 RON2 block	SARS PLpro yeast	Pf growth 48h	Shiga inhibitor
CC(C)c1ccccc1NC(=S)NC1CCCCC1	4.65µM*	-2.1	4.6%	-1.9%	?	-3.4
Cc1cc(NC(=O)C(C)SCC(=O)Nc2cc(C(F)(F)F)ccc2N2CCCCC2)no1 (stereo not drawn)	11.7µM*	.	-7.3%	-8.7%	?	.
Clc1ccc2c(NCc3ccco3)ncnc2c1	?	5.9	-0.1%	5.4%	.	4.8
CCC(=O)Nc1ccc(C(=O)OCC(=O)c2cccs2)cc1	38.4%	31.1*	19.4%	10.0%	63.7%	55.5*
CCN1C(=O)[C@H]2[C@@H](c3ccc(-c4ccc(F)cc4)cc3)N3CCCC[C@@]3(C(=O)OC)[C@H]2C1=O	13.1µM*	.	-8.1%	1.3%	9.28µM*	.
CCOc1ccc(N(C)S(=O)(=O)c2ccc3[nH]cc(C(=O)NCC4CCCO4)c(=O)c3c2)cc1 (stereo not drawn)	?	0.7	-1.8%	0.5%	13.1µM*	-6.7
CCCCC(=O)NC(=S)Nc1cccc(NC(=O)c2ccco2)c1	-0.5%	-1.2	7.3%	6.1%	13.3%	-12.4
COc1ccc(C(=O)Nc2cnc3sc(C)nn3c2=O)cc1	?	24.0*	0.0%	1.7%	95.8%	46.2*
NC(N)=NC(N)=Nc1ccc(SC(F)(F)F)cc1	3.29µM*	-4.1	47.7%	5.8%	14.7µM*	-8.1
Cc1ccc(OCC(=O)N(C)CC(=O)Nc2cccc(F)c2)cc1	-30.0%	-1.5	7.0%	0.2%	-0.3%	-10.5
O=C(COc1ccc(Cc2ccccc2)cc1)c1ccc(F)cc1	5.22µM*	34.8*	75.3%	-7.2%	1.9%	-17.0
O=C(c1cc(-c2ccc(Cl)cc2)nc2ccccc12)N1CCOCC1	-14.2%	.	-7.0%	0.5%	?	.
O=C(O)c1ccccc1C(=O)Nc1ccc(Oc2ccccc2)cc1	29.5%	12.8	-13.9%	-1.4%	0.9%	54.7
CCCC(C)c1nnc(NC(=O)C(=O)OCC)s1 (stereo not drawn)	?	7.7	5.9%	0.4%	22.3%	46.2
CCC(=O)NC(=S)Nc1ccc(NC(=O)c2ccco2)c(OC)c1	34.9%	9.8	-2.4%	-0.7%	-6.1%	+
Cc1cc(C(=O)Nc2nc3ccc(Cl)cc3s2)nn1C	144.3%	23.8*	6.4%	-0.1%	148.2%	92.5*
CC1CCN(C(=O)CCCOc2ccc(Cl)cc2)CC1	344.6%	32.7*	-6.4%	-43.4%	83.1%	55.1*
CCOC(=O)c1ccc(N/C=C/C(=O)C(C)(C)C)cc1	23.3%	50.5*	?	0.3%	59.5%	90.1*
Cc1ccc(CNC(=O)CN(C)S(=O)(=O)c2cccs2)cc1	?	27.5*	47.5%	3.6%	17.2%	22.7
C=CCc1ccccc1OCCSc1nc2ccc([N+](=O)[O-])cc2s1	29.6%	-1.6	-9.5%[11.6 µM]	-2.1%	4.0%	1.3
Cc1ccc(N=C2C(=O)Nc3c(C)cccc32)cc1	10.4µM*	0.9	0.8%	12.8%	1.5%	-8.5
O=C(CC1C(=O)NCCN1Cc1ccccc1F)NC1CCCCCC1 (stereo not drawn)	?	4.4	.	1.7%	-7.1%	-29.5
CC(C)CSc1nnc2c(n1)[nH]c1ccccc12	?	32.1*	-2.5%	-4.5%	.	43.4
N#Cc1ccc(CSc2ccccn2)c(Cl)c1	2.5%	24.8*	14.6%	-6.5%	?	117.1
CCCCOc1ccc(CN2CCC(O)CC2)cc1	159.0%	36.5*	-6.3%	-13.1%	57.3%	90.8*
SMILES	Pf growth 96h	CHX counter	AMA1 RON2 block	SARS PLpro yeast	Pf growth 48h	Shiga inhibitor
CCOC(=O)c1ccc(N2C(=O)[C@@H](c3ccccc3)[C@H]2c2ccccc2)cc1	?	.	-5.4%	-16.4%	10.4µM*	.
CSc1ccccc1NC(=O)CSCc1ccc(C)cc1	?	21.4	29.8%	-26.4%	?	5.8
CCOc1ccc(CCN2C(=S)N([C@@H](Cc3ccc(O)cc3)CN3CCC[C@@H]3CN3C(=S)NC[C@@H]3CC(C)C)C[C@@H]2Cc2ccc(O)cc2)cc1	.	.	6.3%	.	.	.
O=C(Nc1ccc(N2CCOCC2)cc1)c1ccncc1	?	13.6*	1.5%	0.8%	56.7%	32.3*
CS(=O)(=O)N(CC(=O)NCc1ccncc1)Cc1ccc(Cl)cc1	?	-2.7	-0.7%	-4.8%	2.6%	-15.3
Cc1sc2nc(CN3CCOCC3)nc(N3CCN(S(=O)(=O)c4ccccc4)CC3)c2c1C	?	.	-12.2%	-7.1%	9.28µM*	.
O=P(C(=S)Nc1ccccc1Cl)(c1ccccc1)c1ccccc1	.	.	99.0%	.	.	.
